Screening results deposited in PubChem BioAssay by National Center for Advancing Translational Sciences (NCATS).
HPGD block = qHTS Assay for Inhibitors of HPGD (15-Hydroxyprostaglandin Dehydrogenase). 15-hydroxyprostaglandin dehydrogenase [NAD(+)] (Homo sapiens), P15428. purified HPGD, NADH fluorescence kinetic, PGE2 substrate. Potency, µM, without a hit: at the top dose activity change, negative = inhibition, usual class: inhibitors. actives 4.3% (n = 150,000). AID 894, 2007; active = well fitted inhibition curve with a large enough effect, not every such curve was filed as active; inconclusive = small, poorly fitted or top-dose-only effect, or another doubt; inactive = no such curve, though single readings can be large or run the other way; also: potency is read from the fitted curve at half-maximal effect
Target sequence (P15428 whole entry, looked up): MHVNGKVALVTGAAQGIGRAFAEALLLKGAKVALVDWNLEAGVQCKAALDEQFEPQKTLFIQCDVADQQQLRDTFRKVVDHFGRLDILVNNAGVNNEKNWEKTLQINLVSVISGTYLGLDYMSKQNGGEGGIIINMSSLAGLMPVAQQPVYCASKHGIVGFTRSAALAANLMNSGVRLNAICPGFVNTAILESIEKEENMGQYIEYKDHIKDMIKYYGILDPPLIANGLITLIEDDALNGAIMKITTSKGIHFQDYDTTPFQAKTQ
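20 nM HPGD preincubated 15 min at room temperature with compound in 50 mM Tris-HCl pH 8, 0.01% Tween 20. Started with 1 mM NAD+ and 30 uM prostaglandin E2; NADH fluorescence (360/450 nm) read 5 times over 30-s intervals, last minus first.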
PNC inhibitor = High Content Assay for Compounds that inhibit the Assembly of the Perinucleolar Compartment. PC3M PTB-GFP, PNC prevalence imaging, 16 h; hits give low values. activity change (PNC), negative = inhibition, % at 10 µM. actives 3.1% (n = 140,000);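 active = readout at or below -70, meaning at least 70% loss of cells showing the perinucleolar compartment, a nuclear body marking cancer cells; inconclusive = readout between -30 and a set limit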;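 also: plate controls were DMSO wells for no effect and camptothecin positive control wells for full effect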
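Read-out is percentage of cells bearing a perinucleolar compartment, from automated 20x imaging of fixed, Hoechst-stained PC3M PTB-GFP cells. Cells were seeded 4 h, then exposed 16 h to compound (23 nl of library stock) in duplicate plates.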
IMPase Li inh = qHTS Assay for Identifying the Cell-Membrane Permeable IMPase Inhibitors: Potentiation with Lithium | CHO-M1 cells, IP1 TR-FRET (IP-One), carbachol + lithium | Potency, µM (doses to about 59.4 µM), for the others: at the top dose activity, negative = IMPase inhibition, most hits filed as inhibitors | actives 0.35% (n = 210,000);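 also: IP1 builds up when IMPase is blocked and the TR-FRET signal falls; potency is read from the fitted curve at half-maximal effect; plate controls were basal vehicle for no effect and high inhibitor control for full effect; nearly all actives have a fitted effect of over 50% in size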
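Steps: plate 2000 CHO-M1 cells per well and culture 16–30 h; add compound and lithium; incubate 30 min, 37C; add d2-IP1 tracer and Eu cryptate anti-IP1 antibody in lysis buffer; read after 10 min at room temperature.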
ALOX12 inhib = qHTS Assay for Inhibitors of 12-hLO (12-human lipoxygenase) | Polyunsaturated fatty acid lipoxygenase ALOX12 (Homo sapiens), P18054 | AID 1452, 2008 | actives 0.12% (n = 150,000) | Potency, µM (titrated, usually from 57.1 µM), without a hit: top-dose activity change, negative = inhibition, actives largely listed as inhibitors | purified 12-hLO, xylenol orange hydroperoxide absorbance; also: potency is read from the fitted curve at half-maximal effect; nearly all actives have a fitted effect of over 55% in size
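Lipoxygenase turnover measured by absorbance at 573 and 405 nm after Fe-XO development. Human 12hLO 150 nM, arachidonate 40 uM, pH 7.0 Hepes buffer with detergent; 15 min compound preincubation, 30 min reaction.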
IMPase cell inh = qHTS Assay for Identifying the Cell-Membrane Permeable IMPase Inhibitors; Inositol monophosphatase 1 (Rattus norvegicus), P97697; 120,000 tested, under 10 active; CHO-M1 cells, IP1 accumulation, HTRF TR-FRET ratio; inhibition (IP1 accumulation), % at 46.1 µM; AID 901, 2007; active = well fitted curve in the direction sought with a large enough effect in the signal ratio, not every such curve was filed as active; inconclusive = small, poorly fitted or top-dose-only effect, or a change in a side signal; inactive = no such curve, though single readings can be large or run the other way; the % refers to the signal ratio;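 also: cells stimulated with carbachol in lithium chloride buffer; plate controls were DMSO basal wells for no effect and reference inhibitor wells for full effect; higher means more IMPase inhibition seen as more IP1 and lower FRET ratio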
Target sequence (P97697 whole entry, looked up): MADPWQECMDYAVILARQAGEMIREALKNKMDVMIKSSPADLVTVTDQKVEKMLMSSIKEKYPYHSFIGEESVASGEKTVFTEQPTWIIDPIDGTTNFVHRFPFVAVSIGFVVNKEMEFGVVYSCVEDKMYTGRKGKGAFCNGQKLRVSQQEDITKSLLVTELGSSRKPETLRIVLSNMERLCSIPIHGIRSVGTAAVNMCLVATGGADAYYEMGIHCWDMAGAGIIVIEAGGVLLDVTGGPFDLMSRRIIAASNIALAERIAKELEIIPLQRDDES
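Elevated IP1 in lysates lowers TR-FRET signal (665/620 ratio and 620 channel reported). Cells were CHO-M1, given carbachol (50 uM as added) plus 50mM LiCl, pH 7.4, 30 min, 37C; compounds titrated up to 46 uM; AC50 by Hill equation.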
ALOX15B inhib = qHTS Assay for Inhibitors of 15-hLO-2 (15-human lipoxygenase 2) | actives 0.56% (n = 110,000) | AID 881, 2007 | Polyunsaturated fatty acid lipoxygenase ALOX15B (Homo sapiens), O15296 | Potency, µM (series often up to 57.1 µM), without a hit: top-dose activity change, negative = inhibition, most hits filed as inhibitors | purified 15hLO-2, xylenol orange hydroperoxide absorbance; also: potency is read from the fitted curve at half-maximal effect; nearly all actives have a fitted effect of over 60% in size
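Read-out: hydroperoxide product oxidises ferrous iron, measured as xylenol orange complex via the 573-to-405 nm absorbance ratio after 30 min. Reaction: 50 nM enzyme, 15 min compound preincubation, 45 uM arachidonic acid, 90 min RT, Hepes pH 7.5 with Triton X-100.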
* hit, by the source's call; ? = inconclusive; . = no result given; [ ] = remark or other dose. Compounds with a hit are over-represented: about 5.3% of the library has one in this group of screens. Unless noted, calls follow the shape of the dose curve; as a rule, active = well fitted curve in the direction sought with a large enough effect; inconclusive = small, poorly fitted or top-dose-only effect, or another doubt; inactive = no such curve, though single readings can be large; an effect the other way counts as inactive or inconclusive. Unless noted, % is scaled to controls: 0 for no effect and ±100 for the full control effect.

SMILES	HPGD block	PNC inhibitor	IMPase Li inh	ALOX12 inhib	IMPase cell inh	ALOX15B inhib
O=S(=O)(Nc1ccc(Cc2ccncc2)cc1)N1CCCC1	25µM*	?	9%	-6%	9	1%
C/C(=C\C(=S)Nc1ccccc1)Nc1ccccc1	16µM*	?	4%	2%	-13	.
Cc1ccc2c(c1)N(Cc1ccncc1)C(=O)C(C)O2 (stereo not drawn)	-13%	-18	-14%[38.3 µM]	3%	-4	1%
Cc1ccc(S(=O)(=O)N2C(=O)C(C)SC2=Nc2ccccc2)cc1 (stereo not drawn)	-5%	?	-4%	5%	.	.
COc1ccc(S(=O)(=O)N[C@@H](Cc2ccccc2)C(=O)N2CC[C@@]3(O)CCCC[C@H]3C2)cc1	0%	-88*	-1%[38.3 µM]	-5%	4	-3%
COc1ccc2oc(=O)c(-c3nc4ccccc4o3)cc2c1	?	-81*	6%	-3%	-6	.
CSc1ccccc1NC(=O)c1ccc(Cl)s1	20µM*	8	38%[38.3 µM]	-4%	3	2%
CCOc1cc(NC(=S)Nc2ccccc2)c(OCC)cc1NC(=O)c1ccc(OC)cc1	-19%	?	-8%[38.3 µM]	-25%	5	25µM*
COc1ccc(CCNc2oc(-c3ccc(C)cc3)nc2C#N)cc1OC	?	-108*	25%[38.3 µM]	-5%	4	-8%
COc1ccccc1NC(=O)CN1C(=O)CCS(=O)(=O)c2ccccc21	-12%	?	4%	5%	6	.
COc1ccc(NC(=O)Nc2cccc([N+](=O)[O-])c2)cc1Cl	-15%	?	28%	-5%	-3	.
COc1ccc(Cl)cc1C(=O)Nc1nc2ccc(S(C)(=O)=O)cc2s1	.	.	13µM*	.	.	.
CC(=O)N1CCN(c2ccc(NC(=O)C(C)Oc3ccc(Cl)cc3Cl)cc2)CC1 (stereo not drawn)	20µM*	?	66%[38.3 µM]	-19%	12	-2%
CCOc1ccccc1NC(=O)CSc1nnnn1Cc1ccccc1	-12%	-82*	27%[38.3 µM]	-10%	-4	0%
NNC(=O)c1cccc(O)c1	2%	7	-9%	-1%	-1	.
Cc1cccc(-c2nc(CSc3nc4c(c(=O)[nH]3)CCC4)c(C)o2)c1	2.8µM*	56	-4%	-3%	.	.
CN1[C@@H]2CC[C@H]1CC(OC(c1ccccc1)c1ccccc1)C2 (stereo partly drawn)	-6%	.	40%	-1%[11.4 µM]	10	18%[11.4 µM]
CC(=O)c1ccc(N=C2SCCCN2C(=O)C2CCCC2)cc1	.	.	1%	.	.	.
O=C1OC(c2ccccc2)/C(=C(/O)c2ccc(Cl)cc2)C1=O (stereo not drawn)	35µM*	3	?	2%	-13	4%
CCNc1nc(NCC)n2c(SCC(=O)c3ccccc3Cl)nnc2n1	.	.	4%	.	.	.
O=C(c1cc2nc(C3CC3)cc(C(F)F)n2n1)N1CCOCC1	32µM*	?	22%[38.3 µM]	1%	-5	-9%
CC12CCC(C(=O)Nc3ccccc3)(C(Br)C1=O)C2(C)C (stereo not drawn)	-1%	40	0%	-2%	.	.
O=C(Nc1ccccc1)Nc1ccc(C(=O)N2CCOCC2)cc1	16µM*	-5	-1%[38.3 µM]	7%	-4	0%
CCC(CC)C(=O)NCc1ccccc1Cl	-16%	7	-9%[38.3 µM]	-7%	7	0%
Clc1ccccc1-c1nnc2sc(CCc3ccccc3)nn12	8.9µM*	-9	11%	12%	-12	-19%
